These results are taken from PubChem BioAssay (Tox21).

Records with an inconclusive call do not appear. Entries that show only a call come without a potency. A number with no mark means an inactive call. Active and inactive are the calls of the source. Calls come from the whole dose curve; as a rule, active = well fitted curve in the direction sought with a large enough effect in the repeat runs; inconclusive = weak or mixed curves; inactive = no such curve, though single readings can be large; an effect the other way counts as inactive or inconclusive.

The first experiment can be described thus: qHTS RealTime-Glo MT Cell Viability Assay in HEK293 cells - 40 hour (AID 1224874). Note: nearly all actives have a fitted effect of over 50% in size. Note: potency is the fitted concentration of half-maximal effect. The following applies: RealTime-Glo luminescence; max response: stronger effect = lower value. The method in brief: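 HEK293 cells mixed with RealTime-Glo reagents (NanoLuc plus cell-permeant prosubstrate) at 600 cells/well, preincubated 5 h at 37 C/5% CO2, then given 23 nL compound in DMSO. Nonlytic luminescence from viable cells was read at 0, 8, 16, 24, 32 and 40 h.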
As to `Cc1cccc2nccnc12`, the max response is 6.74%.
The same measure, in the same setting: the figure for `CN(C)C(=O)CNC(=O)Cc1ccccc1` is 4.97%; for `CN(CCOc1ccc(NS(C)(=O)=O)cc1)CCc1ccc(NS(C)(=O)=O)cc1` it is -0.0536%; for `CCCCCCCCSCC` it is 7.92%.
Consider `NS(=O)(=O)c1cc2c(cc1Cl)CN(C1CCCCC1)C2=O`, for which the Potency is 9.52 µM (active).
On to `CN1C(C)(C)CCCC1(C)C`, for which the max response is -1.11%.
As to `CC(C)(C)c1cc(CCC(=O)NN)cc(C(C)(C)C)c1O`, the max response was -14%.
Still for that read-out and setting: the figure for `CCc1ccc(C=O)cc1` is -4.49%; for `CC(C)CC(=O)O` it is 6.56%; for `CC(C)CCCCOC(=O)c1ccccc1C(=O)OCCCCC(C)C` it is -1.41%.
Still for that read-out and setting: the figure for `CC(CO)c1ccccc1` (stereo not given) is -0.132%.
The same measure, in the same setting: the figure for `CC(=O)NCc1c(I)c(NC(C)=O)c(I)c(C(=O)O)c1I` is 3.65%; for `O=C(OCC(COC(=O)c1cccnc1)(COC(=O)c1cccnc1)COC(=O)c1cccnc1)c1cccnc1` it is 10.7%; for `CCOC(=O)c1ccc(OC(=O)CCCCCN=C(N)N)cc1` it is -15.8%.
Take `CC(=O)Nc1ccc(S(=O)(=O)Cl)cc1`: the max response was -6.18%.
In the case of `CCCCOC(=O)c1ccccc1`, the max response was 4.16%.
The same measure, in the same setting: the figure for `BrCc1cccc(Oc2ccccc2)c1` is -9.91%.

A further experiment in a line: A CellTox Green Cytotoxicity Assay to monitor cytotoxicity in HEK293 cells - 24 hour (AID 1224875). Note: nearly all actives have a fitted effect of over 45% in size. The following applies: CellTox Green fluorescence, stronger effect = higher value; series mostly up to 76.8 µM. The method in brief:
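HEK293 cells premixed with CellTox Green dye were seeded at 600 cells/well and left 5 h at 37 C/5% CO2 before pin transfer of 23 nL compound in DMSO. Fluorescence from dye bound to dead-cell DNA was read during 40 h treatment.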
Consider `OCCCCC(O)CO` (stereo not given), for which the compound was called inactive.
The same measure, in the same setting: the entry for `C=CC(OCC)OCC` is “inactive”; for `Cc1[nH]cnc1-c1ccc(Cl)cc1` it is “inactive”.
As to `c1ccc2c(c1)ccc1c3ccccc3ccc21`, the compound was called inactive.
As for `Oc1cn2c(n1)Nc1ccc(Cl)c(Cl)c1C2`, the activity change was -3.58% [at 15.8 µM].
As for `CCOC(=O)c1ncn2c1CN(C)C(=O)c1cc(F)ccc1-2`, the compound was called inactive.
As for `C[Si](C)=O`, the activity change is 9.97% [at 6.97 µM].
For the compound `CC(=O)OC(C)OC(=O)C(C)c1ccc(-c2ccccc2)c(F)c1` (stereo not given), the compound was called inactive.
In the case of `COP(=O)(OC)OC(c1ccc(Cl)cc1)P(=O)(OC)OC` (stereo not given), the call was inactive.
Consider `CCOCCOCCOCC`, for which the compound was classed as inactive.
In the case of `CC1=C(C(=O)O)N2C(=O)[C@@H](NC(=O)[C@H](N)c3ccc(O)cc3)[C@H]2SC1`, the result was inactive.
For `COc1ccc2c(c1OC)C(=O)O[C@@H]2[C@H]1c2c(cc3c(c2OC)OCO3)CCN1C`, the result was inactive.
On the same count and under the same terms, the entry for `CC(COC(C)(C)C)OCCCO` (stereo not given) is “inactive”; for `CC(C)(C)c1n[nH]c(=S)n(N)c1=O` it is “inactive”.
Still for that read-out and setting: the entry for `CC(C)C(=O)OCCc1ccccc1` is “inactive”.
On the same count and under the same terms, the entry for `CCCCCCN` is “inactive”; for `Cc1ccccc1OCC(O)CO` (stereo not given) it is “inactive”.
Turning to `COC(=O)C1CC(=O)C(C(=O)OC)CC1=O` (stereo not given), the activity change is 2.42% [at 6.97 µM].
On to `Cc1cccc(OCC(O)CNC(C)(C)C)c1C` (stereo not given), for which the compound was classed as inactive.
On the same count and under the same terms, the entry for `OCCC(F)(F)C(F)(F)C(F)(F)C(F)(F)C(F)(F)C(F)(F)C(F)(F)C(F)(F)F` is “inactive”.

The nature of another experiment: A CellTox Green Cytotoxicity Assay to monitor cytotoxicity in HepG2 cells - 16 hour (AID 1224876). Note: nearly all actives have a fitted effect of over 45% in size. The following applies: CellTox Green fluorescence; series mostly up to 76.8 µM. The method in brief:
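HepG2 cells were seeded together with the CellTox Green dye at 600 cells/well, left 5 h at 37 C/5% CO2, then given compounds in DMSO. Fluorescence from dye bound to dead-cell DNA was read repeatedly over 40 h of treatment at 37 C.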
In the case of `OCCCCC(O)CO` (stereo not given), the outcome was inactive.
The same measure, in the same setting: the entry for `Cc1cccc2nccnc12` is “inactive”; for `CN(C)C(=O)CNC(=O)Cc1ccccc1` it is “inactive”.
For `C=CC(OCC)OCC`, the result was inactive.
For the compound `CCCCCCCCSCC`, the result was inactive.
Same read-out and setting: the entry for `Cc1[nH]cnc1-c1ccc(Cl)cc1` is “inactive”; for `c1ccc2c(c1)ccc1c3ccccc3ccc21` it is “inactive”.
`NS(=O)(=O)c1cc2c(cc1Cl)CN(C1CCCCC1)C2=O`: the compound was called inactive.
On to `Oc1cn2c(n1)Nc1ccc(Cl)c(Cl)c1C2`, for which the cytotoxicity increase was -4.2% [at 15.8 µM].
As for `CCOC(=O)c1ncn2c1CN(C)C(=O)c1cc(F)ccc1-2`, the compound was called inactive.
The same measure, in the same setting: the entry for `CN1C(C)(C)CCCC1(C)C` is “inactive”; for `CC(C)(C)c1cc(CCC(=O)NN)cc(C(C)(C)C)c1O` it is “inactive”.
As to `C[Si](C)=O`, the cytotoxicity increase was -6.23% [at 6.97 µM].
Regarding `CC(=O)OC(C)OC(=O)C(C)c1ccc(-c2ccccc2)c(F)c1` (stereo not given), the compound was called inactive.
Same read-out and setting: the entry for `COP(=O)(OC)OC(c1ccc(Cl)cc1)P(=O)(OC)OC` (stereo not given) is “inactive”; for `CCOCCOCCOCC` it is “inactive”.
With `CC1=C(C(=O)O)N2C(=O)[C@@H](NC(=O)[C@H](N)c3ccc(O)cc3)[C@H]2SC1`, the compound was called inactive.
`COc1ccc2c(c1OC)C(=O)O[C@@H]2[C@H]1c2c(cc3c(c2OC)OCO3)CCN1C`: the call was inactive.
Still for that read-out and setting: the entry for `CC(C)CC(=O)O` is “inactive”; for `CC(COC(C)(C)C)OCCCO` (stereo not given) it is “inactive”.
Same read-out and setting: the entry for `CC(C)CCCCOC(=O)c1ccccc1C(=O)OCCCCC(C)C` is “inactive”; for `CC(CO)c1ccccc1` (stereo not given) it is “inactive”; for `O=C(OCC(COC(=O)c1cccnc1)(COC(=O)c1cccnc1)COC(=O)c1cccnc1)c1cccnc1` it is “inactive”.
With `CCOC(=O)c1ccc(OC(=O)CCCCCN=C(N)N)cc1`, the call was inactive.
Still for that read-out and setting: the entry for `CC(C)(C)c1n[nH]c(=S)n(N)c1=O` is “inactive”; for `CC(C)C(=O)OCCc1ccccc1` it is “inactive”.
For the compound `CC(=O)Nc1ccc(S(=O)(=O)Cl)cc1`, the outcome was inactive.
In the case of `CCCCCCN`, the outcome was inactive.
As to `Cc1ccccc1OCC(O)CO` (stereo not given), the compound was classed as inactive.
For `COC(=O)C1CC(=O)C(C(=O)OC)CC1=O` (stereo not given), the cytotoxicity increase was -5.58% [at 6.97 µM].
For the compound `BrCc1cccc(Oc2ccccc2)c1`, the outcome was inactive.
As to `Cc1cccc(OCC(O)CNC(C)(C)C)c1C` (stereo not given), the outcome was inactive.
Same read-out and setting: the entry for `OCCC(F)(F)C(F)(F)C(F)(F)C(F)(F)C(F)(F)C(F)(F)C(F)(F)C(F)(F)F` is “inactive”.
